Only a selection was taken, and hits are over-represented in it overall.
miR-122 inh: miR-122 sensor activation. Huh7 psiCHECK-miR122 Renilla luciferase sensor, 48 h. activation, % at 12.5 µM. hit rate 0.14% among 340,000;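 active means mean activation of 30% or more, with every replicate also reaching 30%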;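 further: 0% = median of neutral control wells and 100% = median of positive control wells; higher luciferase signal means stronger suppression of miR-122 activity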
* hit, by the source's call.

SMILES | miR-122 inh
O=C(COc1ccc(/C=N/NS(=O)(=O)c2ccccc2)cc1)Nc1ccc(F)cc1 | 36*
C[C@H](CO)N1C[C@H](C)[C@@H](CN(C)C(=O)Cc2ccccn2)Oc2ncc(/C=C/c3ccccc3)cc2C1=O | 5
O=C(C1CCCCC1)N1C[C@@H]2[C@H](c3ccccc31)[C@H](CO)N2Cc1ccccc1Cl | 40*
CCC(=O)Nc1ccc2c(c1)OC[C@H](C)NC[C@@H](C)[C@@H](OC)CN(C)C2=O | -7
CCNC(=O)C[C@@H]1CC[C@@H]2[C@@H](COc3ccc(NC(=O)C4CCCCC4)cc3C(=O)N2C)O1 | 33*
CCCNC(=O)Nc1ccc2c(c1)OC[C@H](C)N(C)C[C@@H](C)[C@@H](OC)CN(C)C2=O | -3
CCCNC(=O)N(C)C[C@@H]1Oc2ncc(C#CCC(C)C)cc2C(=O)N([C@@H](C)CO)C[C@H]1C | 2
C/C=C/c1ccc2c(c1)O[C@@H](CN(C)C(=O)c1ccc3c(c1)OCO3)[C@H](C)CN([C@@H](C)CO)S2(=O)=O | -31
C[C@H]1CN([C@@H](C)CO)C(=O)c2cc(C#CCC3CCCC3)cnc2O[C@@H]1CN(C)CC1CCOCC1 | -9
CCC(=O)N(C)C[C@H]1Oc2cc(C#Cc3ccccc3)ccc2S(=O)(=O)N([C@H](C)CO)C[C@H]1C | 56*
CCC(=O)N(C)C[C@@H]1Oc2ncc(C#Cc3ccc(OC)cc3)cc2C(=O)N([C@H](C)CO)C[C@H]1C | 3
COc1ccccc1NC(=O)N(C)C[C@H]1Oc2ncc(C#CCC(C)C)cc2C(=O)N([C@H](C)CO)C[C@@H]1C | 6
CNc1nc(NCCOc2ccccc2)c2sccc2n1 | 37*
C/C=C/c1ccc2c(c1)O[C@H](CN(C)C(=O)Cc1ccccn1)[C@@H](C)CN([C@H](C)CO)S2(=O)=O | -9
C[C@H](CO)N1C[C@H](C)[C@@H](CN(C)CC2CCCCC2)Oc2c(NS(=O)(=O)c3cccs3)cccc2C1=O | 33*
COc1cccc(-c2ccc3c(c2)O[C@@H](CN(C)C(C)=O)[C@H](C)CN([C@H](C)CO)S3(=O)=O)c1 | 4
C/C=C/c1cnc2c(c1)C(=O)N([C@H](C)CO)C[C@H](C)[C@@H](CN(C)C(=O)Cc1cccnc1)O2 | 4
CN1C(=O)c2cc(NC(=O)c3ccc(C(F)(F)F)cc3)ccc2OC[C@H]2O[C@H](CC(=O)NCc3ccc4c(c3)OCO4)CC[C@H]21 | 33*
C[C@H](CO)N1C[C@H](C)[C@@H](CN(C)C(=O)c2ccccn2)Oc2ncc(C#Cc3ccccc3)cc2C1=O | 2
CCS(=O)(=O)Nc1ccc2c(c1)C(=O)N(C)[C@@H]1CC[C@@H](CC(=O)NCCCN3CCOCC3)O[C@H]1CO2 | 68*
COc1ccc(CN(C)C[C@@H]2OCCCC[C@H](C)Oc3ccc(NC(=O)Nc4ccc(C(F)(F)F)cc4)cc3C(=O)N([C@H](C)CO)C[C@@H]2C)cc1 | 31*
COc1cccc(NC(=O)N(C)C[C@H]2Oc3ncc(C#Cc4ccccc4)cc3C(=O)N([C@@H](C)CO)C[C@H]2C)c1 | 5
C/C=C/c1cnc2c(c1)C(=O)N([C@H](C)CO)C[C@@H](C)[C@H](CN(C)CC1CCOCC1)O2 | -2
C[C@H](CO)N1C[C@H](C)[C@@H](CN(C)Cc2ccc(C(F)(F)F)cc2)Oc2ccc(N(C)C)cc2C1=O | -98
C[C@H](CO)N1C[C@H](C)[C@H](CN(C)CC2CCOCC2)Oc2cc(C#Cc3cccnc3)ccc2S1(=O)=O | 3
SMILES | miR-122 inh
O=S(=O)(Nc1nccs1)c1ccc(NS(=O)(=O)c2cccs2)cc1 | 39*
C[C@@H]1CN([C@H](C)CO)S(=O)(=O)c2ccc(-c3cncnc3)cc2O[C@@H]1CN(C)C(=O)Cc1ccncc1 | 5
CC(=O)N(C)C[C@@H]1Oc2cc(C#C[C@@H](C)O)ccc2S(=O)(=O)N([C@@H](C)CO)C[C@H]1C | 7
O=C(Cc1ccccc1)N1C[C@H]2[C@@H](c3ccccc31)[C@@H](CO)N2C(=O)C1CCCCC1 | -200
C[C@H](CO)N1C[C@H](C)[C@@H](CN(C)Cc2ccc(C(F)(F)F)cc2)Oc2c(NC(=O)c3nc4ccccc4s3)cccc2C1=O | -92
C/C=C/c1cnc2c(c1)C(=O)N([C@@H](C)CO)C[C@H](C)[C@@H](CN(C)C(=O)Cc1cccnc1)O2 | -3
COc1cccc(C#Cc2ccc3c(c2)O[C@H](CN(C)C(C)=O)[C@H](C)CN([C@H](C)CO)S3(=O)=O)c1 | 5
C/C=C/c1ccc2c(c1)O[C@H](CN(C)C(=O)Nc1ccc(OC)cc1)[C@H](C)CN([C@H](C)CO)S2(=O)=O | 0
COc1cccc(NC(=O)N(C)C[C@H]2Oc3ncc(C#Cc4cccnc4)cc3C(=O)N([C@@H](C)CO)C[C@@H]2C)c1 | 5
CCOc1ccc(-c2cc(N)n(S(=O)(=O)c3ccc(OC)c(OC)c3)n2)cc1 | -92
CNC[C@@H]1Oc2ncc(-c3ccc(C#N)cc3)cc2C(=O)N([C@H](C)CO)C[C@@H]1C | 4
C[C@@H]1CN([C@@H](C)CO)S(=O)(=O)c2ccc(C#Cc3ccccc3F)cc2O[C@H]1CN(C)C(=O)Cc1ccccc1 | -2
CCC(=O)Nc1ccc2c(c1)C(=O)N(C)C[C@@H](OC)[C@@H](C)CN(Cc1ccccc1OC)[C@@H](C)CO2 | -6
C[C@H]1CN([C@@H](C)CO)C(=O)c2cc(/C=C/c3ccccc3)cnc2O[C@H]1CN(C)Cc1ccccc1F | 10
S=C(NCCc1ccccc1)Nc1ccc(Cl)cc1Cl | -95
C[C@@H]1CN([C@@H](C)CO)C(=O)c2cc(C#CCC3CCCC3)cnc2O[C@H]1CN(C)C(=O)CC1CC1 | 0
C[C@H](CO)N1C[C@H](C)[C@H](CN(C)S(=O)(=O)c2ccc(F)cc2)Oc2ncc(C#CC3(O)CCCC3)cc2C1=O | -1
CC(=O)N(C)C[C@H]1Oc2cc(C#CC3CCCCC3)ccc2S(=O)(=O)N([C@H](C)CO)C[C@@H]1C | -20
COC1=CC(=O)C=C(OC)C1=O | 57*
CC(=O)N1[C@@H](CO)[C@H](c2ccccc2)[C@@H]1CNC(=O)CN1CCOCC1 | -108
C[C@@H]1CN([C@@H](C)CO)C(=O)c2cc(C#CC3(O)CCCC3)cnc2O[C@@H]1CN(C)S(=O)(=O)c1ccccc1 | -1
C[C@H](O)C#Cc1cnc2c(c1)C(=O)N([C@@H](C)CO)C[C@H](C)[C@@H](CN(C)C(=O)CN(C)C)O2 | -4
CCCNC(=O)N(C)C[C@H]1Oc2ncc(C#C[C@H](C)O)cc2C(=O)N([C@H](C)CO)C[C@H]1C | 3
C[C@H](CO)N1C[C@H](C)[C@@H](CN(C)C(=O)C2CC2)Oc2ncc(-c3cccnc3)cc2C1=O | 1
O=C(NC(Nc1ncc(S(=O)(=O)c2ccc([N+](=O)[O-])cc2)s1)(C(F)(F)F)C(F)(F)F)c1ccc(Cl)cc1 | 44*
O=C(OCc1ccccc1Cl)c1ccccc1C(=O)c1ccccc1 | -137
COc1ccc(S(=O)(=O)Nc2cc3c4c(oc3c3ccccc23)CCCC4=O)cc1 | -127
C[C@@H]1CN([C@@H](C)CO)C(=O)c2cc(-c3ccncc3)cnc2O[C@@H]1CN(C)C(=O)Cc1ccccn1 | 0
CCCNC(=O)N(C)C[C@@H]1Oc2cc(-c3ccccc3)ccc2S(=O)(=O)N([C@H](C)CO)C[C@@H]1C | -6
CC1CCN(CCc2nc3cc(NC(=O)Nc4ccccc4)ccc3n2C)CC1 | 31*

Screens (PubChem BioAssay)
